From PubChem BioAssay AID624040 (The Scripps Research Institute Molecular Screening Center, 2012)
The whole screen tested about 360,000 compounds, of which about 2,100 (0.58%) were called active.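 Rule for the calls: active = inhibition above a per-plate cutoff, the mean of that plate's test compounds plus 3 SD (cut at about 27% in these data); inactive = the rest.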 The full list was thinned out, with actives kept by preference.

Each molecule was assayed against Muscarinic acetylcholine receptor M5 (Homo sapiens) (UniProt P08912) (assay: CHRM5 blockers of acetylcholine calcium response – CHO cells, Fluo-8 calcium fluorescence, primary screen (AID 624040;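 note: 0% = acetylcholine EC80 with DMSO and 100% = DMSO without agonist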)). Conditions: CHO-hM5 cells, ACh EC80, at 3 µM, hits give high values.
Sequence of Muscarinic acetylcholine receptor M5 (Homo sapiens) (P08912 whole entry, looked up): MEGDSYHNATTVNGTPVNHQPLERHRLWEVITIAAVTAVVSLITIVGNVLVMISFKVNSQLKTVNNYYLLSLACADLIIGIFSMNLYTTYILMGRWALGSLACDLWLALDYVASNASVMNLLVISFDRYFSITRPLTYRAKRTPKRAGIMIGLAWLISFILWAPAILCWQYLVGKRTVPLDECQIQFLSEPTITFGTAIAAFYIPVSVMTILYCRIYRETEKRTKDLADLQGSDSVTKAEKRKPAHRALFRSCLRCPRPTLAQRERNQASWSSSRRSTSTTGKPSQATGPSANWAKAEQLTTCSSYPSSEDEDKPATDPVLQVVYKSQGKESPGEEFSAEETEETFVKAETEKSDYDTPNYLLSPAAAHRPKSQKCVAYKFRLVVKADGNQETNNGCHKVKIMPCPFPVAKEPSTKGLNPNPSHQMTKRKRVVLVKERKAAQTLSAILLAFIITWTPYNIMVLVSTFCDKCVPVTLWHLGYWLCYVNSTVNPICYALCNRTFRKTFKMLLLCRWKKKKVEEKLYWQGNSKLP

inhibition, inactive:
C=CCSc1nsc(NC(=O)Nc2cccc(C(C)=O)c2)n1 21.8%
CCn1ncc(CNC(=O)C2(C)CC2(Br)Br)c1C (centres undefined) 4.36%
COc1ccc(CCNC(=O)CCC(=O)NC2CCCCC2)cc1OC 15.9%
CCO[C@H]1OC(C(=O)O)=C[C@@H](C2CCCCC2)[C@@H]1CCCO 9.63%
CC(C)C(=O)Nc1nnc(Sc2ccc(N(C)C)cc2)s1 -0.86%
COc1ccc(C(O)(C2CCCCC2)C(CN2CCCC2)c2ccccc2)cc1 (centres undefined) -3.7%
COc1cc(C(=O)NCc2nnc(SCC(=O)Nc3nc4ccc(C)cc4s3)o2)cc(OC)c1OC -2.26%
CN(C)C(=O)c1ccc2c(c1)C1C3CCC(C3)C1C(c1ccccc1)N2 (centres undefined) -2.46%
CSCCC(NC(=O)COc1ccccc1)C(=O)Nc1ccc(C)cc1 (centres undefined) 0.42%
CC(=O)c1ccc(S(=O)(=O)N(C)CCCC(=O)N(C)Cc2ccccc2F)cc1 -0.62%
COc1ccc(CCNc2cc(C)nc3c(-c4ccc(Cl)cc4)c(C)nn23)cc1OC 0.85%
O=C(Cc1ccc(S(=O)(=O)N2CCOCC2)s1)NCCOc1ccccc1F -4.35%
CC(C)c1ccc(/C=C2\NC(=O)NC2=O)cc1 -18.6%
Cc1cccc(NS(=O)(=O)c2ccc(C)c(C(=O)NCC(c3ccccc3)N(C)C)c2)c1 (centres undefined) 5.12%
CN(C)CCNc1ccc(-c2n[nH]c(=O)c3ccccc23)cc1[N+](=O)[O-] 5.87%
O=c1[nH]c2ccccc2n1C1CCN(CCOc2ccccc2)CC1 8.05%
CCOc1ccc(CCN2C(=S)N([C@@H](CC(C)C)CN3CCC[C@@H]3CN3C(=S)NC[C@@H]3Cc3ccc(O)cc3)C[C@@H]2Cc2ccc(O)cc2)cc1 0.29%
Cc1ccn2c(=O)c(C(=O)NCCC3=CCCCC3)c(O)nc2c1 2.86%
CCCCN1C(N)=NC[C@@H]1CC1CCCCC1 0.65%
O=C(COc1ccccc1)Nc1cc2c3c(c1)CC(=O)N3CCC2 -0.99%
O=C(O)C(c1ccccc1)C1(O)CCCCC1 (centres undefined) -13.2%
CCN1CCN(C(=O)Cn2nc(C)n3c(cc4c(OC)cccc43)c2=O)CC1 2.41%
COc1ccc(C(=O)Cn2nnc(-c3ccc(N4CCOCC4)cc3)n2)cc1OC 16.5%
Cc1ccc(CNC(=O)CCNS(=O)(=O)c2ccc(Br)s2)cc1 -7.85%
Nc1nnc(SCC(=O)NC2CCCc3ccccc32)s1 (centres undefined) 2.63%
COC(=O)C1=C(C)N(c2ccc(C)cc2)/C(=C/c2ccc(O)cc2)C1=O 3.87%
CCOC(=O)c1c(/N=C/C2C(=O)CC(C)(C)CC2=O)sc(C)c1C -2.97%
Cc1ccc(Cn2cc(CN3CC(N4CCN(C)CC4)CS3(=O)=O)nn2)cc1 (centres undefined) 0.4%
Cc1ccc(C(=O)Nc2c(-c3ccccc3)[nH][nH]c2=O)cc1 -12.3%
O=[N+]([O-])c1ccc(N2CCN(c3ccc(F)cc3)CC2)cn1 8.5%
O=C(CSc1nn(-c2ccc(F)cc2)c(=S)s1)NC1CCS(=O)(=O)C1 (centres undefined) 2.55%
Cc1cc(NS(=O)(=O)c2ccc(NC(=O)c3cccc(OC(F)F)c3)cc2)nc(C)n1 -2.8%
CSc1cccc(NC(=S)N(C(C)C)C(C)c2ccccn2)c1 (centres undefined) 4.26%
Cc1sc(NC(=O)C2C3CCC(O3)C2C(=O)O)c(C(=O)OC(C)C)c1-c1ccc(Cl)cc1 (centres undefined) -0.97%
CC(=O)OCC(COC(C)=O)OC(C)=O -2.99%
CCOC(=O)c1nc(-c2ccc3c(c2)OCO3)[nH]c1C 3.11%
O=S(=O)(NCCCc1ccccc1)c1ccc(Br)cc1 6.97%
O=C(NC(=S)NC1CCS(=O)(=O)C1)c1cccc([N+](=O)[O-])c1 (centres undefined) -3.13%
CC1CC(NC(=O)/C(C#N)=C/c2ccc[nH]2)CC(C)(C)C1 (centres undefined) 1.56%
O=C1NC[C@H](Cc2ccc(O)cc2)N(C[C@@H]2CCCN2C[C@H](Cc2ccccc2)N2C[C@H](Cc3ccccc3)N(CC3CCCCC3)C(=O)C2=O)C1=O -4.87%
O=S(=O)(Nc1ccc(O)c2ccccc12)c1ccc(OC(F)(F)F)cc1 7.68%
COC(=O)/C(C#N)=C/c1occc1C 2.54%
CCc1ccc(-c2cc(C)no2)cc1S(=O)(=O)NCCc1ccc(S(N)(=O)=O)cc1 -7.03%
CC[C@]12c3[nH]c4ccc(Cl)cc4c3CCN1C(=O)[C@@H](CC(=O)NCCCOC)C[C@@H]2C(=O)N1CCN(C(=O)C2CC2)CC1 0.99%
CC1(C(=O)Nc2ccccc2Br)CCN1C(=O)CC1CC1 (centres undefined) 4.22%
CCN(CC)C(=O)C1CCCN(Cc2cccc(Cl)c2)C1 (centres undefined) 2.81%
Cc1cc(C(F)(F)F)nn1CC(=O)N1CCCC1 -0.38%
CCOc1ccc(-n2c(N)c(C(=O)NCC3CCCO3)sc2=S)cc1 (centres undefined) 3.05%
CSCCC(C(=O)NC1=NCCS1)N1C(=O)c2ccccc2C1=O (centres undefined) 6.62%
COc1ccc(C(c2nnnn2C2CCCCC2)N2CCN(c3ccccc3F)CC2)cc1 (centres undefined) -15.7%
Fc1cccc2ncnc(OCc3ccccc3)c12 4.79%
Cn1c(CCCOc2ccc(Cl)cc2Cl)n[nH]c1=S 6.7%
CCc1nc2nc(C)c(NS(=O)(=O)c3ccc4c(c3)CCCC4)c(=O)n2[nH]1 17.6%
CC1=C(C)CC(C(=O)NNC(=O)c2csc3c2CCC(C(C)(C)C)C3)C(C(=O)O)C1 (centres undefined) -0.27%
CC1(C)Cc2nc3sc4c(SCC(=O)NC(c5ccccc5)c5ccccc5)ncnc4c3cc2CO1 -8.35%
C/C(=N\NC(=O)c1cccc([N+](=O)[O-])c1)c1cccnc1 0.74%
CN(C)CCNC(=O)c1ccc(Cl)c2cc3ccccc3nc12 0.61%
Cc1ccccc1NC(=O)Cc1nc(COC(=O)C(C)(C)Oc2ccc(Cl)cc2)cs1 0.92%
Cc1c(C)c(C)c(S(=O)(=O)N2CCC3(CC2)OCCO3)c(C)c1C 5.79%
CC(C)(C)NC(=O)CN(C(=O)c1ccc(Cl)nc1)c1cccc2ccccc12 0.44%
Cc1ccc(C(=O)N2CCCc3ccccc32)c(Cl)c1 16.7%
Cc1ccc(N2C(=O)C3C(c4ccccc4)(C2=O)C3(c2ccccc2)c2ccccc2)cc1 (centres undefined) 15.6%
O=C(OCc1nnc(-c2ccccc2)o1)c1ccc2c(c1)C(=O)N(CCc1ccccc1)C2=O 5.45%
COc1cccc(CNC(=O)CCC2CCCN(C(=O)c3ccoc3C)C2)c1 (centres undefined) 12.6%
CN(C)C(CNC(=O)c1cccc(S(=O)(=O)Nc2ccc(Br)cc2)c1)c1ccco1 (centres undefined) 4.75%
COc1cc(OC)c(OC)cc1CN1CCN(C(=O)c2cccc3ccccc23)CC1 4.24%
COc1ccccc1NC(=O)N(O)C1(C#N)CCCCC1 4.25%
C[C@@H]1CC[C@@]2(OC1)O[C@H]1C[C@H]3[C@@H]4CC=C5C[C@@H](O)[C@H](O)C[C@]5(C)C4CC[C@]3(C)[C@H]1[C@@H]2C (some centres undefined) -3.19%
Cc1ccc(C(=O)N2CC(=O)Nc3ccc(F)cc3C2c2ccc(F)cc2)cc1 (centres undefined) 11.2%
CC(C)(C)N(CC#CCC(O)(c1ccccc1)C1CCCC1)CCO (centres undefined) 8.39%
Cc1ccc(-c2noc(CNC(=O)c3ccoc3C)n2)cc1 12.7%
CC(=O)Nc1cccc(-c2ccnc3c2CC(C)(C(=O)NCc2ccccc2)O3)c1 (centres undefined) -11.6%
O=C1NC[C@@H](Cc2ccc(O)cc2)N(CCc2cccc(F)c2)C1=O 10.1%
O=C(c1ccc(F)cc1)N1CCC(C(=O)N2CCN(S(=O)(=O)c3ccccc3Br)CC2)CC1 4.21%
COc1ccc(NC(=O)CC(NC(C)c2ccccc2)C(=O)O)cc1 (centres undefined) 4.75%
CCOc1ccccc1NC(=S)N1CCN(c2cccc(C)c2C)CC1 -0.84%

inhibition, active:
C#CC(CCN1CCCCC1)(OC)c1ccccc1 (centres undefined) 30.6%
CC(=O)OC(C)C[N+](C)(C)C (centres undefined) 95.7%
O=C(Nc1ccc(Cl)cn1)Nc1cccs1 31.8%
CCC1CCC/C1=N\NC(=O)c1ccc(Cl)cc1 (centres undefined) 27.5%
CC1(C)CC(N2CCN(C(c3ccccc3)c3ccccc3)CC2)=CC(=[N+]2CCCCC2)C1 31.9%
COc1cc(OC)c2ccc(=O)oc2c1C(CCN1CCN(c2ccccc2)CC1)c1ccc2c(c1)OCO2 (centres undefined) 31.3%
COc1cccc(CNC(=O)CCC2CCCN(C(=O)c3cc(C)[nH]n3)C2)c1 (centres undefined) 32.7%
CC(C)CN(C(=O)Cn1c(=O)cnc2ccccc21)C1CCS(=O)(=O)C1 (centres undefined) 99.6%
CCOc1cc(C(C(=O)NCC2CCCO2)N(C(=O)Cn2nnc3ccccc32)c2cccc(OC)c2)ccc1O (centres undefined) 31.8%
CN(Cc1cn(Cc2ccc(C(F)(F)F)cc2)nn1)C1CN(Cc2cn(Cc3ccc(C(F)(F)F)cc3)nn2)S(=O)(=O)C1 (centres undefined) 28.6%
CCC(C(=O)OCCN(CC)CC)c1ccccc1 (centres undefined) 67.6%
COc1ccccc1C(CNC(=O)c1cccc(S(=O)(=O)Nc2ccc(F)cc2)c1)N(C)C (centres undefined) 98%
O=C(/C=C(O)/C=C/c1ccc(O)cc1)/C=C/c1ccc(O)cc1 54.8%
O=C(NNS(=O)(=O)c1ccc(Cl)cc1)C1CCN(Cc2ccccc2)CC1 40.5%
CN(Cc1cccnc1)C(=O)c1cc(COc2ccc3ncccc3c2)on1 42.6%
O=C(Nc1cccc(Cl)c1)Nc1ccccc1NS(=O)(=O)c1cccs1 30.1%
CSc1nccc(NC(=O)c2ccc(C(C)(C)C)cc2)n1 32.5%
COc1ccccc1NC(=S)N1CCN(C(c2ccccc2)c2ccccc2)CC1 32.8%
